# The supplement of paper PMC13380429
# Unmarked numbers belong to inactive results.
# Tested on: Vero E6 infected with SARS-CoV-2
# Assay: inhibition of SARS-CoV-2 cytopathic effect; higher = more antiviral protection, active = above 15
# Conditions: 48 h
SMILES,inhibition of SARS-CoV-2 cytopathic effect (1 nM) [%],inhibition of SARS-CoV-2 cytopathic effect (8.33 nM) [%],inhibition of SARS-CoV-2 cytopathic effect (100 nM) [%],inhibition of SARS-CoV-2 cytopathic effect (833.33 nM) [%],inhibition of SARS-CoV-2 cytopathic effect (10000 nM)
O=C(O)/C=C\c1c[nH]cn1 [cis-Urocanic acid],0.865,-1.24,-1.15,-0.955,1.12%
CN1[C@@H]2CC[C@H]1C[C@@H](OC(c1ccccc1)c1ccccc1)C2 [benztropine-mesylate],1.74,-0.55,1.26,-8.96,-7.74%
Nc1cc(N2CCCCC2)nc(N)[n+]1[O-] [minoxidil],0.37,0.28,-0.2,1.1,-0.33%
c1ccc2c(c1)OC[C@H](CNCCCOc1ccc3c(c1)OCO3)O2 [osemozotan],2.23,1.12,3.35,1.42,0.79%
C[C@H]1CC[C@H](n2c3cnccc3c3cnc(Nc4ccc5c(n4)CCN(C(=O)CO)C5)nc32)CC1,-2.38,-0.1,-1.1,-0.44,-5.03%
CC[C@@]1(O)C(=O)OCc2c1cc1n(c2=O)Cc2c-1nc1cc(F)c(C)c3c1c2[C@@H](N)CC3 [exatecan-mesylate],-2.4,-0.39,-7.04,-15.8,-20.5%
O=C(N[C@@H]1CC[C@@H](c2cccc(F)c2F)CN(CC(F)(F)F)C1=O)N1CCC(n2c(=O)[nH]c3ncccc32)CC1 [telcagepant],0.8,6.42,7.5,2.53,5.63%
CCc1cc2cc(OC)c(OC)cc2c(Cc2ccccc2)n1 [moxaverine],3.28,0.47,0.44,0.83,4.26%
Cc1nc(C)c(Cl)c(O)c1Cl [clopidol],-2.81,-1.24,1.07,0.96,1.78%
Cn1c(=O)c2c(ncn2CC2OCCO2)n(C)c1=O [doxofylline],-0.49,-2.41,-0.01,-1.59,-0.77%
O[C@@H]1CO[C@H]2[C@@H]1OC[C@@H]2O [isosorbide],-0.13,1.81,1.18,3.22,3.05%
CCCOC(=O)c1ccc(O)cc1 [propyl 4-hydroxybenzoate],-1.38,-0.18,-0.42,2.26,-3.05%
COc1cc(Br)c(S(=O)(=O)Nc2ccc(C(F)(F)F)c(O[C@@H]3CCN(C)C3)c2)cc1OC,1.05,2.6,-1.36,-0.46,-2.24%
CCc1nc(-c2cccc(C)c2)c(-c2ccnc(NC(=O)c3ccccc3)c2)s1,1.89,-0.27,-3.38,-1.52,-4.97%
CC(O)c1cc(C(=O)N[C@@H](C)Cn2ccc(-c3ccc(C#N)c(Cl)c3)n2)n[nH]1 (stereo not given in full),1.69,0.5,0.89,-0.69,0.64%
Cc1ncc(COP(=O)([O-])[O-])c(CN(CCN(CC(=O)O)Cc2c(COP(=O)([O-])O)cnc(C)c2O)CC(=O)O)c1O.[Mn].[Na+].[Na+].[Na+] [Mangafodipir (trisodium)],-2.31,-3.12,-2.65,-1.43,-3.61%
CCCn1c(=O)c2[nH]c(C3CCCC3)nc2n(CCC)c1=O,2.33,2.47,1.58,-1.44,1.86%
O=c1[nH]c(=O)n([C@H]2C[C@H](O)[C@@H](CO)O2)cc1Br [broxuridine],1.7,1.06,1.08,3.59,0.04%
CCCCCCNC(=O)Nc1ccc(S(=O)(=O)Nc2ccc(CCNC[C@H](O)COc3ccc(O)cc3)cc2)cc1,0.66,0.75,0.54,2.18,1.5%
Cc1cc(CCC[C@H](CC(=O)NO)C(=O)N[C@H](C(=O)N[C@H](C)c2ccccc2)C(C)(C)C)ccc1-c1ccccc1,-1.73,-2.08,-3.51,-2.76,-13%

SMILES,inhibition of SARS-CoV-2 cytopathic effect (1 nM) [%],inhibition of SARS-CoV-2 cytopathic effect (8.33 nM) [%],inhibition of SARS-CoV-2 cytopathic effect (100 nM) [%],inhibition of SARS-CoV-2 cytopathic effect (833.33 nM) [%],inhibition of SARS-CoV-2 cytopathic effect (10000 nM)
O=C1NC(=O)c2c1c1c3ccccc3n3c1c1c2c2ccccc2n1C1CCC3O1,0.12,2.27,-1.21,4.22,8.57%
Cc1ccc(/C=C2\CNC/C(=C\c3ccc(C)cc3)C2=O)cc1,-3.15,-1.97,-0.54,-0.34,0.13%
O=c1c(-c2ccc(O)cc2)coc2cc(O)cc(O)c12 [genistein],-1.79,1.66,2.02,3.3,-1.82%
Clc1ccccc1CNC[C@H]1CC[C@H](CNCc2ccccc2Cl)CC1,-1.74,-2.28,-1.13,-3.17,16.4% (active)
S=C=Nc1ccc(N=C=S)cc1 [bitoscanate],-1.75,0.45,-0.83,0.38,-2.58%
C=C1C(=O)O[C@@H]2C[C@@]3(C)CCC[C@H](C)C3=C[C@H]12 [alantolactone],-2.07,-0.06,-2.01,1.03,12.6%
CC(CCc1ccccc1)NC(C)C(O)c1ccc(O)cc1 (stereo not given) [buphenine],1.42,1.45,-1.15,-0.63,-2.78%
CCC(=O)O[C@H](CC(=O)O)C[N+](C)(C)C [levocarnitine-propionate],-0.81,4.36,0.32,3.36,0.31%
C[C@@H]1CCN(C(=O)CC#N)C[C@@H]1N(C)c1ncnc2[nH]ccc12,-0.74,0.22,-0.47,-2.11,-0.5%
CN1CCN(c2cc(-c3ccccc3)nc(N)n2)CC1,2.02,3.76,2.45,4.99,2.49%
CN(C)[C@@H]1C(O)=C(C(N)=O)C(=O)[C@@]2(O)C(O)=C3C(=O)c4c(O)ccc(Cl)c4[C@@H](O)[C@H]3C[C@@H]12 [demeclocycline],1.68,1.08,0.96,1.19,2.34%
Clc1ccc(C(c2ccc(Cl)cc2)C(Cl)(Cl)Cl)cc1,1.71,4.86,0.57,-1.73,-1.33%
CCCCc1ncc(/C=C(\Cc2cccs2)C(=O)O)n1Cc1ccc(C(=O)O)cc1 [eprosartan],-1.35,-0.99,-0.35,-0.6,2.22%
Cc1cc(N2CCN([C@@H]3CN[C@H](C(=O)N4CCSC4)C3)CC2)n(-c2ccccc2)n1 [teneligliptin],0.52,1.21,1,1.12,-2.67%
CC(=O)Oc1cccc(C(=O)O)c1OC(C)=O [dipyrocetyl],-0.44,-1.4,2.59,-0.15,5.25%
Cc1ccsc1/C=C/C1=NCCCN1C [morantel],-0.99,-3.26,-2.09,-5.69,-0.33%
COc1ccc(-n2nc(C(F)(F)F)cc2-c2ccc(Cl)cc2)cc1,2.57,3.29,1.98,1.58,-5.13%
O=C(Cc1ccc(-c2ccc(OCCN3CCOCC3)cc2)cn1)NCc1ccccc1,-1.67,0.24,-3.29,-1.51,-1.44%
N#C/C(=C\c1ccc(O)c(O)c1)C(=O)NCCCc1ccccc1,-2.32,-2.1,-0.73,0.57,0.75%
COc1ccc2[nH]cc(CCNC(C)=O)c2c1 [melatonin],2.18,0.84,2.24,2.42,-2.74%
